ChEMBL document CHEMBL1201862, “PubChem BioAssay data set” (2004)
The whole screen tested about 52,000 sequences, of which about 3,800 (7.3%) were called active. Cut-off read from the data, not from the text of the source: active = GI50 up to about 1.1 µM and inactive = higher. A selection follows. Results with a measured potency or affinity are listed apart.

What follows are substances tested on HOP-92.
Work on “[Bis(aminomethyl)diethylsilane]tetrachloroplatinum(IV), CHEMBL2146203” yielded a GI50 of 4.25 µM.
Substance “[Bis(aminomethyl)dimethylsilane]dichloroplatinum (II), CHEMBL2146201” has a GI50 of 29.4 µM.
With “[Bis(aminomethyl)pentamethylenesilane]dichloropaltinum(II), CHEMBL2146202” the GI50 was 40.4 µM.
Work on “[Bis(aminomethyl)dimethylsilane]tetrachloroplatinum(IV), CHEMBL2146190” yielded a GI50 of 14.4 µM.
Substance “[Bis(aminomethyl)tetramethylenesilane]dichloropaltinum(II), CHEMBL2146205” has a GI50 of 28.4 µM.
“mu-(1,7-nanodiamine-N,N')bis-(cis-aminedichloroplatimum (II)), CHEMBL2146215” gave a GI50 of 41.8 µM.
Substance “cis-Bis[[(trimethylsilyl)methyl]amino]tetrachloroplatinum(IV), CHEMBL2146191” has a GI50 of 3.11 µM.
“[Bis(aminomethyl)pentamethylenesilane]tetrachloropaltinum(IV), CHEMBL2146204” was tested, and the GI50 was 24.2 µM.
“[Bis(aminomethyl)ethylmethylsilane]tetrachloroplatinum(IV), CHEMBL2146192” was tested, and the GI50 was 21.3 µM.
For “[Bis(aminomethyl)tetramethylenesilane]tetrachloropaltinum(IV), CHEMBL2146189”, the GI50 was 21.5 µM.
For CISPLATIN, CHEMBL11359, the GI50 was 3.74 µM.
